# Assay results as given in PubChem BioAssay (NCI).
# The panel holds about 83,000 compounds, 20% with a hit somewhere; the sample as a whole holds those more often.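 48-hour exposure, single concentration, 96-well plates; percent growth endpoint where 0 means no net growth. Active: below 10.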 Values without a mark were called inactive. Active and inactive are the calls of the source.
# What was measured:
# Experiment in all cases: NCI-60 one-dose screen, 48 h (100 = growth as untreated, 0 = no growth, -100 = all killed)
# Details in all cases: 10 µM unless noted
# DU-145 prostate = test system: DU-145 prostate
# K-562 leukemia = test system: K-562 leukemia
# MALME-3M melanoma = test system: MALME-3M melanoma
# MDA-MB-231 breast = test system: MDA-MB-231 breast
# RXF 393 renal = test system: RXF 393 renal
# SF-268 CNS = test system: SF-268 CNS
# SF-295 CNS = test system: SF-295 CNS
# SF-539 CNS = test system: SF-539 CNS
# UACC-257 melanoma = test system: UACC-257 melanoma
# HCT-15 colon = test system: HCT-15 colon
# HT29 colon = test system: HT29 colon
# SNB-75 CNS = test system: SNB-75 CNS
# SNB-19 CNS = test system: SNB-19 CNS
# U251 CNS = test system: U251 CNS
# PC-3 prostate = test system: PC-3 prostate
# UACC-62 melanoma = test system: UACC-62 melanoma
# LOX IMVI melanoma = test system: LOX IMVI melanoma
# SK-MEL-28 melanoma = test system: SK-MEL-28 melanoma
# SK-MEL-5 melanoma = test system: SK-MEL-5 melanoma
SMILES,growth (DU-145 prostate),growth (K-562 leukemia),growth (MALME-3M melanoma),growth (MDA-MB-231 breast),growth (RXF 393 renal),growth (SF-268 CNS),growth (SF-295 CNS),growth (SF-539 CNS),growth (UACC-257 melanoma),growth (HCT-15 colon),growth (HT29 colon),growth (SNB-75 CNS),growth (SNB-19 CNS),growth (U251 CNS),growth (PC-3 prostate),growth (UACC-62 melanoma),growth (LOX IMVI melanoma),growth (SK-MEL-28 melanoma),growth (SK-MEL-5 melanoma)
Clc1cccc(/C=N/Nc2nc(N/N=C/c3cccc(Cl)c3)nc(N3CCCCC3)n2)c1,94.6%,83%,109%,116%,93.4%,92%,93%,105%,111%,79.8%,85.6%,102%,98.6%,91.7%,76%,79.2%,105%,96.2%,–
O=C(CCCCCC/C=C\c1csc(Br)n1)NO,87.7%,50.5%,66.7%,98.4%,97%,108%,95.4%,78.9%,82%,90.9%,84.5%,64.8%,97%,91.4%,82%,74.5%,70.1%,92.4%,97.1%
Clc1ccc2[nH]cc(-c3cncn3CCc3ccc4c(c3)OCO4)c2c1,86.3%,48.8%,75.5%,65.8%,54.7%,66.5%,58.4%,83.8%,57.5%,72%,70.5%,73.8%,82.1%,69.9%,51%,62.3%,91.5%,93.5%,33.8%
OCC(Nc1ncnc2ccc(-c3cnc4cnccn34)cc12)c1ccccc1 (stereo unspecified),47.4%,60.2%,81.5%,83.2%,65.4%,75.9%,64.7%,79%,80.7%,–,83.5%,85.6%,70.6%,88.5%,79.9%,74.1%,85.2%,97.8%,37.5%
Cc1ccc2c(n1)C(=O)C(Cl)=C(Nc1cccc(C(=O)OC(C)(C)C)c1)C2=O,94.8%,-18.1% (active),127%,74.4%,84.3%,93.4%,104%,105%,72.3%,47.1%,114%,95.7%,97.6%,88.5%,72%,90.7%,8.98% (active),103%,88.1%
CCOC(=O)c1c(NC(=O)c2cccc(C(F)(F)F)c2)sc2c1CCC(=O)C2,94.8%,5.25% (active),58.3%,55.2%,25.6%,27.7%,24.3%,-9.48% (active),82.2%,18.9%,65.4%,31.6%,21.4%,3.77% (active),3.56% (active),30.9%,9.07% (active),89.2%,38%
Cc1nc(/N=C(N)/N=C(\N)c2cccc(Br)c2)sc1C,57.9%,15.9%,62%,76.5%,56.9%,80%,8.89% (active),37.8%,88.3%,25.1%,17.8%,62.9%,42.9%,47%,59.8%,28.1%,43.5%,72.8%,69.8%
C1=CC(c2nn3c(-c4ccccc4)nnc3s2)=Cc2ccccc2O1,84.8%,43.5%,74.1%,78.3%,22.7%,77.8%,97.9%,71.7%,67.8%,23.5%,82.1%,78.3%,74.9%,84.9%,80.5%,74%,-24.4% (active),30.6%,95.6%
CCN(CC)c1ccc(/C=N/NC(=O)c2ccc(NS(C)(=O)=O)cc2)c(O)c1,31.3%,14.2%,4.46% (active),38.4%,-9.12% (active),22.7%,9.79% (active),7.08% (active),-6.91% (active),20.1%,27.4%,48.1%,34.7%,23.8%,31.7%,0.285% (active),0.336% (active),23%,0.13% (active)
CN1CCN(Cc2ccc(NC(=O)c3cncc(C#Cc4cnc5ccc(N6CCOCC6)nn45)c3)cc2C(F)(F)F)CC1,-84.7% (active),-0.943% (active),-86.2% (active),-56.4% (active),-77.9% (active),-62.1% (active),-84.8% (active),-90.8% (active),-29.5% (active),-53.9% (active),-71.2% (active),-46.3% (active),-20.3% (active),-92.8% (active),-7.08% (active),-62.2% (active),-93.8% (active),-76.4% (active),-95.9% (active)
CC(=O)OC[C@@]12Oc3c(cccc3-c3ccc(O)c4c3O[C@]3(COC(C)=O)C(=C4O)C(=O)C[C@H](C)[C@@H]3OC(C)=O)C(O)=C1C(=O)C[C@H](C)[C@@H]2OC(C)=O,20.7%,11.6%,-15.5% (active),5.9% (active),11.9%,17.2%,-21.9% (active),18.4%,-8.95% (active),11.9%,10.4%,-10.4% (active),17.7%,16.6%,11.6%,-36.9% (active),-66.1% (active),9.46% (active),-62.8% (active)
CCOC(=O)c1cccnc1Nc1ccc(NC(=O)Nc2ccc(Cl)c(C(F)(F)F)c2)cc1,32.6%,13.4%,51.4%,95.8%,93.7%,73.5%,9.85% (active),75.6%,58%,14.4%,36.1%,106%,49.3%,30.1%,7.22% (active),45.4%,22.5%,43.7%,67.8%
Cc1ccc(S(=O)(=O)NCCCNc2nc(Nc3ccc(N4CCN(C)CC4)cc3)nc3ccsc23)cc1,42.7%,13.3%,-87.9% (active),23%,-59.3% (active),42%,-41.6% (active),-80.8% (active),-73.2% (active),3% (active),-61.8% (active),88.5%,58.7%,6.58% (active),63.5%,-48.3% (active),-77.6% (active),-84.5% (active),–
O=C1Nc2ccccc2/C1=N\c1nnc(-c2ccccc2)o1,107%,103%,89.7%,82.9%,92%,98.1%,92.8%,97.8%,100%,87.2%,99.2%,59.9%,91.5%,97.8%,79%,79.7%,102%,106%,94.3%
C=C(C)[C@@H]1CC[C@]2(C(=O)N3CCN(C)CC3)CC[C@]3(C)[C@H](CC[C@@H]4[C@@]5(C)CC[C@H](OP(=O)(OCC)OCC)C(C)(C)[C@@H]5CC[C@]43C)[C@@H]12,101%,29.6%,106%,83.6%,59.5%,87.3%,89.4%,84.8%,82.9%,60.2%,76.1%,89.7%,90.9%,78.8%,44.3%,81.6%,44.6%,104%,69.7%
O=C(/C=C/c1ccc(F)cc1)Nc1cccc2cccnc12,107%,101%,100%,100%,110%,104%,111%,102%,114%,75.4%,105%,106%,109%,102%,98.5%,91.8%,121%,109%,98.7%
